Measured values taken from PubChem BioAssay (NCATS).
Inconclusive results are not listed. Values without a mark were called inactive. Activity calls are given as the source filed them. The call rests on the fitted dose curve; in most records, active means well fitted inhibition curve with a large enough effect; inconclusive means small, poorly fitted or top-dose-only effect; inactive means flat fitted curve, though single readings scatter.

System: MCC-13
Assay: qHTS assay to identify novel small-molecules to repurpose for Merkel cell carcinoma treatment (AID 1296009); further: nearly all actives have a fitted effect of over 60% in size
Conditions: MCC and control cell lines, CellTiter-Glo viability, 72 h; series mostly up to 46 µM; activity change, negative = cytotoxicity: at the top concentration
Summary of the method: (§1)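 Cells exposed to NPC (8-point) and MIPE (11-point) compound dilutions for 72 hr at 37 degree celsius; viability read by CellTiter-Glo luminescence, normalized to no-cell and DMSO in-plate controls.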
On the % scale 0 is the no-effect control and ±100 the full control effect; potency means the concentration at half of the fitted maximal effect.

Row | Structure (SMILES) | activity change, negative = cytotoxicity [%] | Potency
1 | Nc1ccccc1C(=O)OCC(O)CO (configuration not stated) | -2.03 | –
2 | O=C1NCN(c2ccccc2)C12CCN(CCCOc1ccc(F)cc1)CC2 | -24.9 | –
3 | COc1ccc2c3c1O[C@H]1[C@@H](O)C=C[C@H]4[C@@H](C2)N(C)CC[C@@]341 | – | 23.8 µM (active)

System: MKL-1
Assay: as above
Conditions: MCC and control cell lines, CellTiter-Glo viability, 72 h; series mostly up to 46 µM; activity change, negative = cytotoxicity: at the top concentration
Summary of the method: as §1

Row | Structure (SMILES) | activity change, negative = cytotoxicity [%] | Potency
4 | Nc1ccccc1C(=O)OCC(O)CO (configuration not stated) | 21 | –
5 | O=C1NCN(c2ccccc2)C12CCN(CCCOc1ccc(F)cc1)CC2 | 6.04 | –
6 | COc1ccc2c3c1O[C@H]1[C@@H](O)C=C[C@H]4[C@@H](C2)N(C)CC[C@@]341 | – | 10.7 µM (active)
7 | CC[n+]1c(-c2ccccc2)c2cc(N)ccc2c2ccc(N)cc21 | – | 0.668 µM (active)

System: MKL-2
Assay: as above
Conditions: MCC and control cell lines, CellTiter-Glo viability, 72 h; series mostly up to 46 µM; activity change, negative = cytotoxicity: at the top concentration
Summary of the method: as §1

Row | Structure (SMILES) | activity change, negative = cytotoxicity [%] | Potency
8 | Nc1ccccc1C(=O)OCC(O)CO (configuration not stated) | 6.43 | –
9 | Clc1ccc(CSC(Cn2ccnc2)c2ccc(Cl)cc2Cl)cc1 (configuration not stated) | – | 13.3 µM (active)
10 | O=C1NCN(c2ccccc2)C12CCN(CCCOc1ccc(F)cc1)CC2 | 11.1 | –
11 | COc1ccc2c3c1O[C@H]1[C@@H](O)C=C[C@H]4[C@@H](C2)N(C)CC[C@@]341 | – | 2.12 µM (active)
12 | CC[n+]1c(-c2ccccc2)c2cc(N)ccc2c2ccc(N)cc21 | – | 0.944 µM (active)
